According to the supplement of paper PMC6607015:
Structures can show the parent of a compound that is named as a salt.

tested on: HeLa MZ; test: whole-cell filipin (free cholesterol) integrated intensity, Z-score; higher = more cholesterol staining; details: compound concentration in added solution (µM; 5 µl added to 20 µl cells): 10; 18 h
Outline: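 HeLa MZ or A431 cells (3,500/well in 20 µl) were seeded onto 5 µl of 10 µM compound solution in duplicate 384-well imaging plates, incubated 18 h, then fixed in 4% PFA. Cells were stained with 6C4 anti-LBPA antibody, filipin, propidium iodide and CellTracker green, and four 20× images were taken per well. MetaXpress segmentation gave per-cell integrated LBPA or filipin intensity, either whole-cell or within LBPA endosomes. Values are Z-scores normalised in AcuityXpress.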

SMILES	whole-cell filipin (z-score)
C/C=C(/C(=C/C)c1ccc(O)cc1)c1ccc(O)cc1 [Dienestrol]	-0.338
Cc1onc(-c2ccccc2Cl)c1C(=O)N[C@@H]1C(=O)N2[C@@H]1SC(C)(C)[C@@H]2C(=O)O [Cloxacillin sodium salt]	-0.277
Clc1ccc2c(c1)C(N1CCNCC1)=Nc1ccccc1O2 [Amoxapine]	-0.797
CCN(CC)C(=S)SSC(=S)N(CC)CC [Disulfiram]	0.0194
CC(C)(C)CC(C)(C)c1ccc(OCCOCC[N+](C)(C)Cc2ccccc2)cc1 [Benzethonium chloride]	-0.53
CC(C)n1c(/C=C/C(O)CC(O)CC(=O)O)c(-c2ccc(F)cc2)c2ccccc21 (centres undefined) [Fluvastatin sodium salt]	-0.754
CC(NCCC(c1ccccc1)c1ccccc1)c1ccccc1 (centres undefined) [Fendiline hydrochloride]	0.948
CCOC(=O)C1=C[C@]2(CC)CCCN3CCc4c(n1c1ccccc41)[C@@H]32 [Vinpocetine]	-0.464
CC(C)NCC(O)c1cc(O)cc(O)c1 (centres undefined) [Metaproterenol sulfate, orciprenaline sulfate]	-0.375
CCN(CC)C(=O)c1ccc(O)c(OC)c1 [Ethamivan]	0.274
O=C(O)CCC(=O)c1ccc(-c2ccccc2)cc1 [Fenbufen]	-0.311
O=C1NCCN1CCN1CCC(c2cn(-c3ccc(F)cc3)c3ccc(Cl)cc23)CC1 [Sertindole]	-0.48
COc1ccc(C(Cl)=C(c2ccc(OC)cc2)c2ccc(OC)cc2)cc1 [Chlorotrianisene]	-0.127
CC1=C(/C=C/C(C)=C/C=C/C(C)=C/C(=O)O)C(C)(C)CCC1 [Retinoic acid]	-0.698
Oc1c(Cl)cc(Cl)c(Cl)c1Cc1c(O)c(Cl)cc(Cl)c1Cl [Hexachlorophene]	-0.11
CC(C)(Oc1ccc(CCNC(=O)c2ccc(Cl)cc2)cc1)C(=O)O [Bezafibrate]	-0.728
COc1ccc(C(=O)NCc2ccc(OCCN(C)C)cc2)cc1OC [Itopride]	-0.665
CS(=O)(=O)c1ccc([C@@H](O)[C@@H](CF)NC(=O)C(Cl)Cl)cc1 [Florfenicol]	-0.36
C=C(NC(=O)C(=C)NC(=O)c1csc(C2=N[C@@H]3c4csc(n4)[C@H]4NC(=O)c5csc(n5)[C@H]([C@](C)(O)[C@@H](C)O)NC(=O)[C@H]5CSC(=N5)/C(=C/C)NC(=O)[C@H]([C@@H](C)O)NC(=O)c5csc(n5)[C@]3(CC2)NC(=O)[C@H](C)NC(=O)C(=C)NC(=O)[C@H](C)NC(=O)[C@H]([C@@H](C)CC)N[C@@H]2C=Cc3c([C@H](C)O)cc(nc3[C@H]2O)C(=O)O[C@@H]4C)n1)C(N)=O [Thiostrepton]	-0.786
O=C(O)CNC(=O)C(CS)Cc1ccccc1 (centres undefined) [Thiorphan]	-0.571
C1CCC(C(CC2CCCCN2)C2CCCCC2)CC1 (centres undefined) [Perhexiline maleate]	0.438
CCN(CC)CCOC(=O)C1(c2ccc([N+](=O)[O-])cc2)CCCC1 [Nitrocaramiphen hydrochloride]	-0.278
C[C@@H]1CCC[C@H](C)N1NC(=O)c1ccc(Cl)c(S(N)(=O)=O)c1 [Clopamide]	-0.712
Fc1ccc([C@@H]2CCNC[C@H]2COc2ccc3c(c2)OCO3)cc1 [Paroxetine Hydrochloride]	-0.28
O=C(O)c1ccccc1Nc1cccc(C(F)(F)F)c1 [Flufenamic acid]	-0.685
Cc1cc(C(C)(C)C)cc(C)c1CC1=NCCN1 [Xylometazoline hydrochloride]	0.463
Cc1ccc(-c2ncc(Cl)cc2-c2ccc(S(C)(=O)=O)cc2)cn1 [Etoricoxib]	-0.603
CN[C@H]1CC[C@@H](c2ccc(Cl)c(Cl)c2)c2ccccc21 [Sertraline]	0.938
O=C(CCCN1CCC(O)(c2ccc(Br)cc2)CC1)c1ccc(F)cc1 [Bromperidol]	1.12
